Consider seven compounds from PubChem BioAssay (Tox21).

Assay [1] in a line: qHTS RealTime-Glo MT Cell Viability Assay in HEK293 cells - 8 hour (AID 1224887). Also: nearly all actives have a fitted effect of over 50% in size. Also: potency is read from the fitted curve at half-maximal effect. The essentials:
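HEK293 + NanoLuc + prosubstrate, 600 cells/well; 5 h, 37 C/5% CO2; compound 23 nL in DMSO by pintool; 37 C; luminescence read at 0, 8, 16, 24, 32 and 40 h time points.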
Background: Quantitative high-throughput screening tests each substance at several concentrations.

A short description of assay [2]: A CellTox Green Cytotoxicity Assay to monitor cytotoxicity in HEK293 cells - 16 hour (AID 1224888). Also: nearly all actives have a fitted effect of over 35% in size. In outline:
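Tox21 screen in HEK293: membrane-impermeant cyanine dye fluoresces on binding dead-cell DNA; compound pinned 5 h post-seeding, plates held at 37 C, signal read repeatedly through 40 h.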

The nature of assay [3]: qHTS RealTime-Glo MT Cell Viability Assay in HepG2 cells - 0 hour (AID 1224889). Also: nearly all actives have a fitted effect of over 50% in size. In outline: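 Compound treatment began 5 h after plating HepG2 cells (600/well) with NanoLuc luciferase and prosubstrate. Plates stayed at 37 C for 40 h; luminescence was captured at six time points, 0 h through 40 h.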
A short description of assay [4]: A CellTox Green Cytotoxicity Assay to monitor cytotoxicity in HepG2 cells - 8 hour (AID 1224890). Also: nearly all actives have a fitted effect of over 45% in size. In outline: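 Measurements at 0, 8, 16, 24, 32 and 40 h of treatment captured CellTox Green fluorescence in HepG2 cells that had been co-plated with reagent and preincubated 5 h at 37 C/5% CO2.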
A short description of assay [5]: qHTS assay to identify small molecule antagonists of the estrogen receptor alpha (ER-alpha) signaling pathway using the BG1 cell line in the presence of 0.1 nM 17-beta-estradiol - cell viability counter screen (AID 1259241). Also: nearly all actives have a fitted effect of over 40% in size. The essentials: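 Cells were plated and left 24 hr, compounds in DMSO were pinned in, 17beta-estradiol was added to 0.1 nM final, and after 22 hr CellTiter-Fluor reagent was added for 30 min before fluorescence was read.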

Assay [6] in a line: qHTS assay to identify small molecule antagonists of the androgen receptor (AR) signaling pathway using the MDA cell line in the presence of 0.5 nM R1881 - cell viability counter screen (AID 1259242). Also: nearly all actives have a fitted effect of over 45% in size. The essentials: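 Concentration-response screen of compounds for toxicity in MDA-kb2 reporter cells: 16 hr at 37C with 0.5 nM R1881, endpoint live-cell protease fluorescence measured in the reporter wells.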

Assay [7] concerns the target Androgen receptor (Homo sapiens) (UniProt P10275). Briefly: qHTS assay to identify small molecule antagonists of the androgen receptor (AR) signaling pathway using the MDA cell line in the presence of 0.5 nM R1881 (AID 1259243). Also: nearly all actives have a fitted effect of over 50% in size. In outline:
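With R1881 held at 0.5 nM (final), compound effects on MMTV-luciferase expression in MDA-kb2 cells were scored by luminescence after a 16 hr, 37C incubation.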

Assay [8] can be described thus: qHTS assay to identify small molecule HDAC inhibitors (AID 1259364).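 Also: wild-type HCT-116 cells with endogenous class I/II HDAC activity; top concentration of the series differs between compounds; nearly all actives have a fitted effect of over 45% in size.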 The essentials:
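Screening used wild-type human colon HCT-116 cells incubated overnight, dosed with compounds for 2 hours, and assayed with a homogeneous luminogenic HDAC I/II reagent for 30 minutes at room temperature.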

The nature of assay [9]: qHTS assay to identify small molecule HDAC inhibitors - cell viability counter screen (AID 1259365). Also: series mostly up to about 92 µM; nearly all actives have a fitted effect of over 50% in size. The essentials: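 Counter screen in wild-type HCT-116 cells: compounds dissolved in DMSO are pin-transferred onto overnight-plated cells and left 2hr at 37C. ATP-based CellTiter-Glo luminescence then measures viable cells.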
A short description of assay [10]: qHTS assay to identify small molecule agonists of the sonic hedgehog signaling (Shh) pathway - cell viability counter screen (AID 1259366). Also: nearly all actives have a fitted effect of over 50% in size. In outline:
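Cells are plated at 2,000 per well and left 4hr at 37C, 5% CO2 before compound addition. After 23hr of treatment, CellTiter-Fluor reagent is added for 1hr at 37C and fluorescence is measured.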

The nature of assay [11]: qHTS assay to identify small molecule antagonists of the sonic hedgehog signaling (Shh) pathway - cell viability counter screen (AID 1259367). Also: nearly all actives have a fitted effect of over 55% in size. In outline: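 Tox21 library chemicals were tested on a Gli1-Luc NIH/3T3 clone (2,000 cells/well) stimulated by conditioned medium; viability was quantified as fluorescence from CellTiter-Fluor reagent added at 23 hr.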
Assay [12] can be described thus: qHTS assay to identify small molecule agonists of the sonic hedgehog signaling (Shh) pathway (AID 1259368; calls by dose curve;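 also: NIH/3T3-derived 3T3Gli1-Luc cells carrying a stable Gli1-driven firefly luciferase reporter; series mostly up to about 92 µM; nearly all actives have a fitted effect of over 15% in size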). In outline:
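Hedgehog pathway agonism scored by increased firefly luciferase luminescence in 3T3Gli1-Luc cells treated 24 hr at 37 C; detection used a 30 min room-temperature reagent incubation.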

Assay [13] in a line: qHTS assay to identify small molecule antagonists of the sonic hedgehog signaling (Shh) pathway (AID 1259369; calls by dose curve; also: nearly all actives have a fitted effect of over 45% in size). The essentials: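 NIH/3T3 stable Gli1-Luc clone, 2,000 cells/well, 4hr settle; cpd + conditioned medium 24hr; Luc reagent 30min RT; luminescence.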
For assay [14], the target named is Estrogen receptor beta (Homo sapiens) (UniProt Q92731). Nature of the assay: qHTS assay to identify small molecule agonists of the estrogen receptor beta (ER-beta) signaling pathway (AID 1259377; active = well fitted activation curve with a large enough effect in the signal ratio in the repeat runs, not every such curve was filed as active; the % refers to the signal ratio). The essentials:
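Agonist mode cell assay in GripTite HEK293T cells expressing an ER-beta fusion that drives beta-lactamase from an Upstream Activator Sequence; 16 hr compound exposure at 37C, then 2 h LiveBLAzer B/G FRET substrate at room temperature, fluorescence read-out.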

For assay [15] the target is unchanged. Nature of the assay: qHTS assay to identify small molecule antagonists of the estrogen receptor beta (ER-beta) signaling pathway (AID 1259378; active = well fitted inhibition curve with a large enough effect in the signal ratio in the repeat runs, not every such curve was filed as active; the % refers to the signal ratio). The essentials:
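ER-beta-UAS-bla HEK293T cells in 2% charcoal-stripped FBS medium treated with compound plus 1nM final 17-beta-estradiol for 16 hr at 37C. Beta-lactamase reporter read by FRET substrate fluorescence after 2 hours at room temperature.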

Assay [16] is described as follows: qHTS assay to identify small molecule agonists of the androgen receptor (AR) signaling pathway in the presence of an antagonist - cell viability counter screen (AID 1259379).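 Also: MDA-kb2 human breast cancer cells carrying an MMTV luciferase reporter; series mostly up to about 92 µM; nearly all actives have a fitted effect of over 25% in size.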 The essentials:
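MDA-kb2 viability measured by CellTiter-Fluor fluorescence in the same wells as the luciferase signal; nilutamide 3.0uM final; 15-point compound titration; 16 hr at 37C.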

Assay [17] in a line: qHTS assay to identify small molecule agonists of the estrogen receptor beta (ER-beta) signaling pathway - cell viability counter screen (AID 1259380). Also: nearly all actives have a fitted effect of over 30% in size. The essentials:
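Measured: luminescence from CellTiter-Glo after 30 min at room temperature, added to wells already read for the LiveBLAzer FRET reporter (2 hr substrate); ER-beta-UAS-bla HEK293T cells had 16 hr compound treatment at 37C, 5% CO2.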

Assay [18] deals with Androgen receptor (Homo sapiens) (UniProt P10275). Nature of the assay: qHTS assay to identify small molecule agonists of the androgen receptor (AR) signaling pathway in the presence of an antagonist (AID 1259381; calls by dose curve; also: nearly all actives have a fitted effect of over 15% in size). In outline:
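Luminescent ONE-Glo read, 30min at room temperature, follows 16hr compound exposure (15 concentrations) of MDA-kb2 cells at 37C, 0% CO2, with nilutamide added at 3.0uM final.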

The target of assay [19] is Estrogen receptor (Homo sapiens) (UniProt P03372). Briefly: qHTS assay to identify small molecule antagonists of the estrogen receptor alpha (ER-alpha) signaling pathway using the BG1 cell line in the presence of 0.1 nM 17-beta-estradiol (AID 1259244). Also: nearly all actives have a fitted effect of over 50% in size. The essentials:
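Compounds were tested against 0.1 nM (final) 17beta-estradiol in VM7Luc4E2 cells, which express full-length ER-alpha and an ERE-luciferase reporter; luminescence was recorded following 22 h exposure.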

SMILES strings stand for the structures. Values without a mark were called inactive. Inconclusive results are not listed. Calls of active or inactive are those of the source. Unless noted, calls follow the shape of the dose curve; as a rule, active = well fitted curve in the direction sought with a large enough effect in the repeat runs; inconclusive = weak or mixed curves; inactive = no such curve, though single readings can be large; an effect the other way counts as inactive or inconclusive.

Estrogen receptor beta (Homo sapiens), sequence (Q92731 whole entry, looked up, the tested form may be a part): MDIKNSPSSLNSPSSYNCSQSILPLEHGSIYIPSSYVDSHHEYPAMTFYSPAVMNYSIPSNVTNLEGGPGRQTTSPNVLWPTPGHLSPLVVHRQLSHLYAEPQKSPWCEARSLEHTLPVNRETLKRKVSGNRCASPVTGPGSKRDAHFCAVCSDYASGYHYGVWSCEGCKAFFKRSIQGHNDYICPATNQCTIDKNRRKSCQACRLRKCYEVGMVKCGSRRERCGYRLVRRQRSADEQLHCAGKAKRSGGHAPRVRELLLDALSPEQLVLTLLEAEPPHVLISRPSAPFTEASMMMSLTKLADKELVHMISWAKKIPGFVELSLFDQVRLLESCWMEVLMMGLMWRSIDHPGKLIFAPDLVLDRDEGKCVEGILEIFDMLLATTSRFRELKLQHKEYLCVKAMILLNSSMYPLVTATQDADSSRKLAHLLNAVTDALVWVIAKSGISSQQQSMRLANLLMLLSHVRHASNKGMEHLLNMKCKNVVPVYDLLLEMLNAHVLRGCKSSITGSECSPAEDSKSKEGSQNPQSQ
Estrogen receptor (Homo sapiens), sequence (P03372 whole entry, looked up): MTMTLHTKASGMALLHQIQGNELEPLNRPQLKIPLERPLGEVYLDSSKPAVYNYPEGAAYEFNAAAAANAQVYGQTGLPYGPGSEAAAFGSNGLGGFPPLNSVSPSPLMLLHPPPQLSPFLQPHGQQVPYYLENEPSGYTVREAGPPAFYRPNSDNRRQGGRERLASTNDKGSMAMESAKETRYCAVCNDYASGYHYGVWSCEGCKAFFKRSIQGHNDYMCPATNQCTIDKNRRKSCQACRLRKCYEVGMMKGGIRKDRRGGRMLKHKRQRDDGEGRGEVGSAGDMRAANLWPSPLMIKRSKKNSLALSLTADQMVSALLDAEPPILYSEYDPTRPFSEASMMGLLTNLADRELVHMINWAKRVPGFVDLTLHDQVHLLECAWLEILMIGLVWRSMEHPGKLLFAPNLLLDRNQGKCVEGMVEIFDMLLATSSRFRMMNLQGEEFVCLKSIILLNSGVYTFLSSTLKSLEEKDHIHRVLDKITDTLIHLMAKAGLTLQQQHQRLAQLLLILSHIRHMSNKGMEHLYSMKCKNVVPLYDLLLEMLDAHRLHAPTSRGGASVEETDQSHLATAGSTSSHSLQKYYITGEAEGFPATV
Androgen receptor (Homo sapiens), sequence (P10275 whole entry, looked up): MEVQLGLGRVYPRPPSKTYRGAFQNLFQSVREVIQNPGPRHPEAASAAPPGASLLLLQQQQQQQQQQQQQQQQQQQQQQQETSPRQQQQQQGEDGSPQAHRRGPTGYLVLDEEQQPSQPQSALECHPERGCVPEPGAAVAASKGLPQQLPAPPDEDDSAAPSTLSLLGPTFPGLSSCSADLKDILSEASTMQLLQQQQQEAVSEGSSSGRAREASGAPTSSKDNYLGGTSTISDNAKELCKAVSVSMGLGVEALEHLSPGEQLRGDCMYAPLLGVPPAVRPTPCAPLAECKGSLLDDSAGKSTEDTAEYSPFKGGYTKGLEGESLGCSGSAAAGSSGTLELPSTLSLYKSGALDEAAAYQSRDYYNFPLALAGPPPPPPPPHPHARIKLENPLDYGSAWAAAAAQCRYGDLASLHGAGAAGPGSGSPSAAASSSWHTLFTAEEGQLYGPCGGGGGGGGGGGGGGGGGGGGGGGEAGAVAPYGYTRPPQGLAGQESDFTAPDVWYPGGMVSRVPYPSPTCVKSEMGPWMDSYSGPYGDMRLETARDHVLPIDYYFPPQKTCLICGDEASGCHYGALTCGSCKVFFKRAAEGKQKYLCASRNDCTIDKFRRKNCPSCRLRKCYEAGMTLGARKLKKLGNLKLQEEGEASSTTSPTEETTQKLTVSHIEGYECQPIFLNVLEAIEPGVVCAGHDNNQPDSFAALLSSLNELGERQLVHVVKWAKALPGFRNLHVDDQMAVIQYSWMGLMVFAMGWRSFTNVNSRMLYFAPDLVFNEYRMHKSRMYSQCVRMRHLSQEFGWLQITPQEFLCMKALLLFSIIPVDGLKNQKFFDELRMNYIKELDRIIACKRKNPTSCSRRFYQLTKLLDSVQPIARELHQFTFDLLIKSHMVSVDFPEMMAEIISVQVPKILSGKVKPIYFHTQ

Take `CC(C)C(=O)C(C)C`: the Potency result in [1], in [2], in [3], in assay [4], in assay [5] and in assay [6] was “inactive” throughout. The Potency result in [7], in [8], in assay [9], in [10], in assay [11] and in assay [12] was “inactive” in each case. The Potency result in assay [13], in assay [15], in [16], in assay [17] and in [18] was “inactive” each time. Moreover, the call in assay [14] was inactive.

For the compound `CSc1nnc(C(C)(C)C)c(=O)[nH]1`, the Potency result in [1], in [2], in assay [3], in assay [4], in assay [5] and in assay [6] was “inactive” in each case. The Potency result in assay [7], in [19], in assay [8], in assay [10], in assay [11] and in assay [12] was “inactive” in each case. Further, the Potency entry in assay [13], in assay [15], in assay [16], in [17] and in [18] was “inactive” in each case. Besides, the compound was called inactive in assay [14].

`CCCCCCCCSCc1cc(C)c(O)c(CSCCCCCCCC)c1`: the Potency in assay [1] was 9.77 µM (active). Besides, the Potency result in assay [2], in assay [3], in [4], in [5], in [6] and in [7] was “inactive” throughout. Besides, the Potency entry in assay [19], in assay [8], in assay [10], in assay [12], in assay [16] and in assay [17] was “inactive” each time. Moreover, the Potency entry in [18] is “inactive”.

On to `CCc1c(C)cc(N)c(CC)c1N`, for which the Potency result in assay [1], in assay [2], in assay [3], in [4], in assay [5] and in assay [6] was “inactive” each time. The Potency result in assay [7], in assay [19], in assay [8], in [10], in assay [11] and in assay [12] was “inactive” each time. The Potency entry in assay [13], in assay [15], in assay [16], in assay [17] and in [18] was “inactive” throughout. The compound was called inactive in [14].

For the compound `C/C(=N\[Si](C)(C)C)O[Si](C)(C)C`, the Potency result in [1], in [2], in assay [3], in [4], in assay [5] and in assay [6] was “inactive” in each case. Moreover, the Potency result in assay [7], in assay [19], in [8], in assay [9], in [10] and in assay [11] was “inactive” throughout. For the same compound, the Potency entry in assay [12], in assay [13], in assay [17] and in assay [18] was “inactive” each time.

As to `[Cl][Sc]([Cl])[Cl]`, the Potency entry in assay [1], in assay [2], in assay [3], in assay [4], in [5] and in assay [6] was “inactive” throughout. Moreover, the Potency result in assay [7], in assay [8], in assay [11], in [12], in [13] and in assay [16] was “inactive” each time. In addition, the Potency entry in [17] and in assay [18] was “inactive” in each case.

Consider `CCOC=C(C(=O)OCC)C(=O)OCC`, for which the Potency entry in assay [1], in assay [2], in [3], in assay [4], in assay [5] and in assay [6] was “inactive” each time. The Potency result in [7], in assay [8], in [10], in assay [11], in assay [12] and in [13] was “inactive” in each case. Moreover, the Potency result in assay [15], in assay [16], in assay [17] and in assay [18] was “inactive” in each case.
